Source: PubChem BioAssay AID425 (Sanford-Burnham Center for Chemical Genomics, 2006)
“And” between values parts separate entries of the source, which are not always exact repeats. Identical values can stand only once. Screen size: about 110,000 compounds; about 190 (0.17%) were called active. Rule as the data show it: active = inhibition above about 50%; inactive = the rest. For the sample, actives were picked, then their nearest neighbours and some compounds at random. Entries with a potency or affinity are not part of this list. More than one record can exist for a structure, and the calls need not agree.

biological target: Dual specificity protein phosphatase 6 (Rattus norvegicus) (UniProt Q64346); experiment: MKP-3 phosphatase inhibitors, primary screen, biochemical, rat enzyme, in vitro (AID 425); conditions: recombinant MKP-3 phosphatase activity, fluorescence; at 20 µM; stronger effect = higher value;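 also: plate controls were vehicle for no effect and reference inhibitor for full effect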
Sequence (Q64346 whole entry, looked up): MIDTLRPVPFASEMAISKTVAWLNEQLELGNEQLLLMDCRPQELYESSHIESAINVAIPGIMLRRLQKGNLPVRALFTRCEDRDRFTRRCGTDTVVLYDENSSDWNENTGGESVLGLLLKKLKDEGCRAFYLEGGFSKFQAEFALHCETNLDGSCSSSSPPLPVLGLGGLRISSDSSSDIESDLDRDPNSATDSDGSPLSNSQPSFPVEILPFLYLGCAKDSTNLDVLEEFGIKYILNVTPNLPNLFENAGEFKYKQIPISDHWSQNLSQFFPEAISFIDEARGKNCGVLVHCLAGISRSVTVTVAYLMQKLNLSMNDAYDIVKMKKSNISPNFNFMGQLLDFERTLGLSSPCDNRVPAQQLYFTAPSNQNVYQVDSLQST

Structure (SMILES)	inhibition
COc1ccccc1CNC(=O)C(NC(=O)C1CCCCC1)C(C)C (stereo unspecified)	-3.5% (inactive)
O=C(NC1(O)C(=O)c2ccccc2C1=O)c1ccccc1	21.6% (inactive)
O=C(CCCC(=O)OCC(F)(F)C(F)F)Nc1ccc(F)cc1F	-2.5% (inactive)
O=C(Cn1c(O)c(N=NC(=O)C(=O)Nc2ccc([N+](=O)[O-])cc2)c2ccccc21)Nc1ccccc1	-0.4% (inactive)
O=C1NN(c2ccccc2)C(=O)/C1=C/c1ccc(Br)o1	75.8% (active)
CCN(CC)S(=O)(=O)c1cccc(C(=O)Oc2cccnc2)c1	-10.3% (inactive)
CN(C)CCCNC(=O)c1ccc(F)cc1	-0.5% (inactive)
Cc1ccc(S(=O)(=O)N(C)CCCC(=O)N2CCN(C=O)CC2)cc1	-5.2% (inactive)
O=C1NN(c2ccccc2)C(=O)/C1=C/c1ccc(-c2cccc([N+](=O)[O-])c2)o1	6.9% (inactive)
Cc1cc(C(=O)O)ccc1-n1c(C)ccc1C	55% (active) and 10.8% (inactive)
COc1ccc(C(=O)c2no[n+]([O-])c2C(=O)c2ccc(OC)cc2)cc1	-8.8% (inactive)
CN1C(=O)/C(=C\c2cc(Br)ccc2OCc2ccccc2)SC1=S	2.6% (inactive)
Cc1ccc(-n2c3c(cc(C(=O)NCCCN4CCOCC4)c2=O)C(=O)CC(C)(C)C3)cc1	-7.6% (inactive)
O=C(O)c1cccc(-c2ccc(/C=N/Nc3ccc([N+](=O)[O-])cn3)o2)c1	51.1% (active)
O=C(O)CC(NC(=O)C(c1ccccc1)c1ccccc1)c1ccco1 (stereo unspecified)	-9.2% (inactive)
COc1ccc(NC(=O)Cn2nnc(C(N)=O)c2N)c(OC)c1	-7.2% (inactive)
Cc1ccc(-n2c(=O)c3cc4c(=O)n(-c5ccc(C)c(C)c5)c(=O)c4c(C(=O)c4ccccc4)c3c2=O)cc1C	0.3% (inactive)
c1ccc(-c2nnc(-c3ccccn3)nc2-c2ccccc2)cc1	-0.7% (inactive)
COc1cc(C=C2C(=O)c3ccccc3C2=O)cc(Br)c1OCC(=O)O	3.3% (inactive)
CN1C(=O)/C(=C2\SC(=S)N(CC(=O)O)C2=O)c2ccccc21	2% (inactive)
c1ccc(Cn2ncc3c(N4CCN(c5ccccn5)CC4)ncnc32)cc1	6.4% (inactive)
Cc1ccc(-c2ccccc2)n1-c1cccc(C(=O)O)c1	2.4% (inactive)

Structure (SMILES)	inhibition
NC(=O)C1CCN(C(=O)CN2CCCc3ccccc32)CC1	1.6% (inactive)
COc1ccc(S(=O)(=O)Nc2cc(C)c(O)c(S(=O)(=O)c3ccccc3)c2)cc1	-2.6% (inactive)
O=C(O)c1cccc(NC2=C(Cl)C(=O)N(c3ccc(Cl)cc3)C2=O)c1	7.4% (inactive)
Cc1cc(N2C(=O)NC(=O)/C(=C\c3ccc([N+](=O)[O-])o3)C2=O)ccc1Br	65.5% (active)
COC(=O)c1sc(=S)n(-c2cc(F)ccc2F)c1N	10.2% (inactive)
CC1=C/C(=N\OC2=C(O/N=C3/C=CC(=O)C(C)=C3)C(=O)c3ccccc3C2=O)C=CC1=O	42.8% (inactive)
O=C(Nc1ccc(Nc2ccccc2)cc1)c1cccc(F)c1	-0.3% (inactive)
CC1(C)OC(=O)C(=Cc2ccc(-c3ccc(Cl)cc3Cl)o2)C(=O)O1	7.8% (inactive)
CCOCCOC(=O)C1=C(C)N(C)C(=O)NC1c1cc(Cl)c(O)c(OCC)c1 (stereo unspecified)	-5.1% (inactive)
Cc1cc([N+](=O)[O-])ccc1N1C(=O)c2ccccc2C1=O	-1.5% (inactive)
O=C(O)c1cccc2c1NC(c1ccc(Cl)cc1)C1CC=CC21 (stereo unspecified)	69.9% (active)
CCOC(=O)C1=C(O)CCn2c1nc1ccccc12	-0.7% (inactive) and -13.2% (inactive)
Cc1ccc(S(=O)(=O)/N=C2\C=CC(=O)C=C2Cl)cc1	-0.1% (inactive)
NC(=O)C1(N2CCCCC2)CCN(CC(=O)Nc2ccc(Oc3ccccc3)cc2)CC1	-17% (inactive)
O=[N+]([O-])c1ccc(C2Nc3c(I)cccc3C3C=CCC32)cc1 (stereo unspecified)	4.4% (inactive)
Cc1c(N2C(=O)c3cccc([N+](=O)[O-])c3C2=O)c(=O)n(-c2ccccc2)n1C	1.8% (inactive)
CCCC(=O)OCC(=O)Nc1cc(C(C)(C)C)nn1-c1ccccc1	-0.4% (inactive)
O=C(NCCNc1ccc([N+](=O)[O-])cc1Cl)c1ccccc1Cl	1.6% (inactive)
N#Cc1ccc2c(c1)nc1c3cccc4cccc(c(=O)n21)c43	66.7% (active)
Cc1ccccc1C=Nc1ccc(O)cc1	112% (active)
N/C(=N/O)c1nc(N2CCCCC2)nc(N2CCCCC2)n1	-8.2% (inactive)
O=C(O)c1cccc2c1NC(c1cccc(Cl)c1Cl)C1CC=CC21 (stereo unspecified)	27.8% (inactive)

Structure (SMILES)	inhibition
CCC(=O)c1ccc(N2CCN(C(=O)c3ccc(F)c(F)c3)CC2)c(F)c1	2% (inactive)
O=[N+]([O-])c1ccc(C=Nc2ccc(Oc3ccccc3)cc2)s1	0.3% (inactive)
COc1ccc(CCNC(=O)C2CCN(S(=O)(=O)N3CCCCC3)CC2)cc1OC	-1.4% (inactive)
C=CCN1C(=O)/C(=C\c2cc3c(cc2[N+](=O)[O-])OCO3)SC1=S	124% (active)
Cc1nc2c3ccccc3n(CC#N)c(=O)n2n1	-2.1% (inactive)
Cc1nnc(NC(=O)CSc2cn(Cc3ccccc3)c3ccccc23)s1	-5.8% (inactive)
COc1ccccc1/C=C/C=N/NC(=O)CSc1nc2ccccc2n1C	1.8% (inactive)
O=C1/C(=C/c2ccc(-c3ccc(Cl)cc3C(=O)O)o2)Sc2ccccc21	7.4% (inactive)
Cc1cc2nc(-c3cccc(NC(=O)c4ccc(Br)o4)c3)oc2cc1C	3.2% (inactive)
Cc1cc(C)cc(N2C(=O)NC(=O)/C(=C\c3ccc([N+](=O)[O-])o3)C2=O)c1	25.1% (inactive)
CC(=O)N(C)c1ccc(NC(=S)Nc2ccccc2)cc1	2.9% (inactive)
O=C(Nc1ccccc1Cl)c1cccc(NC(=O)C(F)(F)F)c1	98.8% (active)
COC(CNS(=O)(=O)c1ccc(Cl)cc1)c1ccccc1 (stereo unspecified)	-0.6% (inactive)
O=C(O)C1Nc2ccc3ccccc3c2C2C=CCC12 (stereo unspecified)	91.5% (active)
CC(C)OC1=C(Cl)C(=O)c2ccccc2C1=O	5.3% (inactive)
O=c1[nH]c(=O)n(-c2ccccc2Cl)c(O)c1C=C1C=CC=N1	3.3% (inactive)
O=[N+]([O-])c1cccc2c1NC(c1ccc(F)cc1)C1CC=CC21 (stereo unspecified)	-0.5% (inactive)
O=c1c2c3c(sc2n2c(=S)[nH]nc2n1-c1ccccc1)CCCCC3	1.2% (inactive)
CCC(C)(C)NC(=O)C1CCN(c2nc(C)cc(C)n2)CC1	-18.2% (inactive)
CN1C(=O)NC(=O)/C(=C/c2ccc(-c3ccc(Cl)cc3Cl)o2)C1=O	66.9% (active)
CN1C(=O)c2oc3ccc(Br)cc3c(=O)c2C1c1ccncc1 (stereo unspecified)	2.2% (inactive)
Cc1nc(SCC(=O)Nc2ccc(F)cc2)c2oc3ccccc3c2n1	-2.1% (inactive)

Structure (SMILES)	inhibition
Cc1nonc1NC(=O)Nc1cccnc1	-4.7% (inactive)
O=C1N/C(=N\N=C\c2cccc([N+](=O)[O-])c2)SC1Cc1cccc(Cl)c1Cl (stereo unspecified)	-3% (inactive)
Cc1ccnc(NS(=O)(=O)c2ccc(NC(=O)c3cccc(I)c3)cc2)n1	1.1% (inactive)
O=C1/C(=C\c2cccs2)CC2CC1C/C(=C/c1cccs1)C2=O	1.2% (inactive)
Cc1ccc(-c2ccccc2)n1-c1ccccc1C(=O)O	5% (inactive)
COc1ccc(/C=C2/NC(=O)/C(=C/c3ccc(OC)cc3)C2=O)cc1	4.5% (inactive)
CCOc1ccc(CCNc2nc3c(c(=O)n(C)c(=O)n3C)n2CC)cc1OCC	-1% (inactive)
Cc1ccc(C)c(S(=O)(=O)NCc2cccnc2)c1	-4.3% (inactive)
O=C1NC(=S)N/C1=C/c1ccc2c(c1)OCO2	5.3% (inactive)
CCc1ccc(OCC(=O)NCCN(C)C)c(Br)c1	-12% (inactive)
COc1cccc(C(=O)Nc2ccc(OC(F)(F)F)cc2)c1	3.1% (inactive)
Cc1c(CCC(=O)O)c(=O)oc2cc(O)ccc12	2.4% (inactive)
COc1cc2c(C#N)c(N3CCCCC3)nc(N)c2c(N)n1	8% (inactive)
O=C(c1ccccc1)c1ccc(N=Cc2ccc([N+](=O)[O-])s2)cc1	62.2% (active)
CCn1cc(C(=O)NC2CCCC2)c(=O)c2cc(S(=O)(=O)N3CCOCC3)ccc21	3.9% (inactive)
O=S(=O)(NCCOCCNS(=O)(=O)c1ccccc1)c1ccccc1	-1.6% (inactive)
O=C(Cn1nc(Cc2cccnc2)c2ccccc2c1=O)Nc1ccc2c(c1)OCO2	-0.1% (inactive)
COc1ccc(Cl)cc1NC(=O)c1cc2nc(-c3ccccc3)cc(C)n2n1	63.8% (active)
O=c1/c(=C\c2ccc(-c3cccc(Br)c3)o2)sc2nc3ccccc3n12	1.3% (inactive)
CC(=O)N(C1=C(Cl)C(=O)c2ccccc2C1=O)c1ccc(Cl)cc1	13.9% (inactive)
O=C1c2ccccc2-c2onc3ccc(N4CCCCC4)c1c23	10.8% (inactive)
CCOc1ccc(N(CC(=O)NCc2ccc(Cl)cc2)S(C)(=O)=O)cc1	-2.6% (inactive)

Structure (SMILES)	inhibition
CC(=O)NN1C(=O)/C(=C/c2cc3c(cc2[N+](=O)[O-])OCO3)SC1=S	119% (active)
CC1CCN(CCCNC(=O)c2cn(C)c3ccc(S(=O)(=O)N4CCCC4)cc3c2=O)CC1	-3% (inactive)
Cc1ccc(N(C)S(=O)(=O)c2ccc(Cl)cc2)cc1	-0.1% (inactive)
Cc1c(O)ccc2c1oc(=O)c1ccccc12	1.2% (inactive)
CC(C)c1ccc(N2C(=O)NC(=O)/C(=C/c3ccc(I)o3)C2=O)cc1	12.4% (inactive)
COc1ccccc1N1C(=O)C2C3C=CC(O3)C2C1=O (stereo unspecified)	-2.7% (inactive)
Cc1ccc2c(c1)c1nc3ccccc3nc1n2CCN1CCOCC1	1.9% (inactive)
COc1ccc(O)c(CN2CCN(Cc3ccccc3[N+](=O)[O-])CC2)c1	-3.5% (inactive)
CCn1c(/N=C/c2c[nH]c3ccccc23)nc2ccccc21	-7.4% (inactive)
Cc1ccc2nc(NC(=O)c3ccccc3)sc2c1	1.9% (inactive)
Cc1nonc1NC1(O)C(=O)c2ccccc2C1=O	106% (active)
NC(=O)c1cc(-c2ccccc2)sc1N	3.8% (inactive)
CCOc1cc(-c2noc(CCC(=O)Nc3cccnc3)n2)ccc1OC	-11.2% (inactive)
O=C(CCCN1CCC(c2ccccc2)C1)c1ccc2c(c1)OCCO2 (stereo unspecified)	-3.4% (inactive)
COc1ccc(/C=N/NC(=O)CCn2c3ccccc3c3ccccc32)cc1	0.1% (inactive)
CC(=O)Nc1ccc(N=Cc2ccc([N+](=O)[O-])s2)cc1	1.2% (inactive)
O=C(Nc1ccccc1Cl)c1cccc(F)c1	0.5% (inactive)
CN(C)c1ccc(NC(=S)Nc2ccccc2)cc1	0.8% (inactive)
